# According to PubChem BioAssay AID492998 (Southern Research Specialized Biocontainment Screening …, 2010):
# Hit rate of the full screen: of about 2,300 compounds, about 550 (24%) were called active. These entries were drawn from the full list. Entries with a potency or affinity are not part of this list. Unmarked numbers belong to inactive results. How the calls were made is not given here.
# Test: Vero E6 cell cytotoxicity, dose response, cytotoxicity control for non-replicating M. tuberculosis project, secondary assay (AID 492998);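 further: 100% = vehicle-treated cells and 0% = background wells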
# Details: series mostly up to 20 µM; viability: at the top concentration
row,Compound,viability [%]
1,CCOC(=O)CNc1ccc(C(=O)OCC)cc1[N+](=O)[O-],95.5
2,CC(C)c1ccc(N2C(=O)NC(=O)/C(=C/C=C/c3ccco3)C2=O)cc1,98
3,Brc1ccc(CSc2nnc(-c3ccco3)o2)cc1,107
4,CCCc1ccc(OCc2ccc(C(=O)N/N=C/c3cccnc3)o2)cc1,96.3
5,CN1C(=O)NC(=O)/C(=C/c2ccc([N+](=O)[O-])s2)C1=O,97
6,Cc1cc(C)n(CC(=O)N/N=C/c2ccc([N+](=O)[O-])s2)n1,70.8
7,NC(=O)c1ccc(N=Cc2ccc([N+](=O)[O-])s2)cc1,92.6
8,O=c1oc(/C=C/c2ccc([N+](=O)[O-])s2)nc2ccccc12,99.9
9,NNC(=O)CNC(=O)C12CC3CC(CC(C3)C1)C2,95.4
10,COc1ccccc1C1=NOC(COC(=O)c2ccc([N+](=O)[O-])cc2)C1 (stereo unspecified),98
11,COCCNC(=O)c1cc2cc(Cl)cc(Cl)c2oc1=O,95.2
12,Cc1cccc(OC(=O)c2sc3ncn(C)c(=O)c3c2C)c1,99.5
13,CCn1c2ccccc2c2cc(CNCc3ccc(OC)cc3OC)ccc21,79.5
14,O=C(COc1ccc(Cl)cc1)OCC(=O)N1CCCc2ccccc21,100
15,CC(C)(C)/C(O)=C/c1nc2ccccc2oc1=O,89
16,COc1ccc(NC(=O)c2cnc(SC)nc2)cc1,77.2
17,COc1ccc(NC(=O)CO/N=C2/CCCc3nonc32)c(OC)c1,88
18,CCOC(=O)N1CCC(N2CCCC(C(=O)c3ccc4cc(OC)ccc4c3)C2)CC1 (stereo unspecified),80.3
19,COc1ccc(C(=O)COC(=O)c2ccc(Cl)nc2)c(OC)c1,90.3
20,O=C(COC(=O)CC1CCCC1)Nc1ccc(OC(F)F)cc1,107
21,CCCCOC(=O)c1ccc(OC(=O)c2cccnc2)cc1,85.5
22,Cc1cc(C)cc(OC(=O)c2cccnc2)c1,87.5
23,CCc1cccc(OCCCn2ccnc2)c1,99.3
24,CN1/C(=C\C(=O)COC(=O)C2COc3ccccc3O2)C(C)(C)c2ccccc21 (stereo unspecified),94.6

row,Compound,viability [%]
1,CN1/C(=C\C(=O)COC(=O)c2ccc([N+](=O)[O-])o2)C(C)(C)c2ccccc21,79.5
2,C=CC(=O)Oc1ccc(N2Cc3ccccc3C2=O)cc1,92.8
3,CC1=NN(C(=O)CCCc2ccccc2)C(O)(C(F)(F)F)C1 (stereo unspecified),104
4,Cc1ccc(/C(O)=C/c2nc3ccccc3oc2=O)cc1,89.3
5,CN(CC(=O)Nc1ccc(Cl)cc1)C1CCCCC1,92.6
6,COc1ccc(OCCCC(=O)Nc2ccc(N3CCOCC3)cc2)cc1,102
7,CCOCCOC(=O)c1ccc(NC(=O)C2COc3ccccc3O2)cc1 (stereo unspecified),112
8,CCOC(=O)COc1ccc2c(c1)c(C(C)=O)c(C)n2Cc1ccccc1,103
9,Cc1c(C(=O)N(C)C)sc2nc(-c3ccccn3)[nH]c(=O)c12,70.9
10,Cc1nnc(SCCC(=O)Nc2ccc(Cl)cc2)o1,111
11,CCOc1ccc2nc(/N=C/c3nc(-c4ccccc4)oc3O)sc2c1,91
12,Cc1nc2ccc(OC(=O)c3ccccc3)cc2s1,101
13,CCOc1ccc(OCC(=O)Nc2nccs2)cc1,96.3
14,O=C(COc1ccccc1)NNc1nc2ccccc2s1,102
15,CCCNC(=O)OCC12CC3CC(CC(C3)C1)C2,94.7
16,N=C1/C(=C/c2ccc(OC(=O)c3ccco3)cc2)C(=O)N=C2SC=CN12,107
17,c1ccc(CNCCC(Cc2ccccc2)c2ccco2)cc1 (stereo unspecified),81.8
18,CC(C)(C)C(=O)/C=C/Nc1ccccc1O,82
19,Cc1cc(C)n(C(=O)c2ccc([N+](=O)[O-])cc2[N+](=O)[O-])n1,96.6
20,CC(=O)c1ccc(Sc2nnnn2-c2ccccc2)c([N+](=O)[O-])c1,75
21,CC(=O)Nc1ccc(NC(=O)c2cc([N+](=O)[O-])cc([N+](=O)[O-])c2)cc1,83.2
22,O=C(NCc1cccs1)c1ccc([N+](=O)[O-])cc1,106
23,COc1ccc2cc(C(=O)NCc3ccccc3)c(=O)oc2c1,108
24,CC(C)OC(=O)c1cc(C(=O)c2cc(Cl)ccc2O)coc1=N,109

row,Compound,viability [%]
1,O=C(NNc1ccc([N+](=O)[O-])cc1)C1CC1c1ccccc1 (stereo unspecified),100
2,CC(C)(C)c1ccc(OCCC(=O)OCC(=O)NC2CC2)cc1,108
3,O=C(Oc1ccc(F)cc1)c1ccc2c(=O)n3c(nc2c1)CCC3,98.7
4,COC(=O)c1ccc(N2CCN(CCNC(=O)Nc3ccc(OC)cc3)CC2)cc1,110
5,C#CCSc1nnc(-c2ccc(O)cc2)o1,103
6,C#CCSc1nnc(-c2ccc(C)cc2)o1,97.5
7,Cc1cc(Cl)ccc1N(CC(=O)NCc1ccccc1)S(C)(=O)=O,108
8,CCCCn1nnc(NC(=O)COc2ccc(Cl)c(C)c2)n1,107
9,O=C(COC(=O)CCc1c[nH]c2ccccc12)NCc1ccc(Cl)cc1,96.6
10,COc1ccc(OC(=O)CCc2c[nH]c3ccccc23)cc1,89.6
11,O=C(COC(=O)CCc1c[nH]c2ccccc12)NCc1ccc2c(c1)OCO2,106
12,N#Cc1ccc(COC(=O)CCc2c[nH]c3ccccc23)cc1,98
13,C=Cc1cccc(NC(=O)COc2ccccc2)c1,95.2
14,COc1ccc(Cc2nnc(SCc3ccc([N+](=O)[O-])cc3)o2)cc1,90.6
15,Cc1[nH]nc2c1C(c1ccc(-c3ccc(Cl)cc3)o1)C(C#N)=C(N)O2 (stereo unspecified),85.1
16,O=C1/C(=C/c2ccco2)CCC1C1CCCC1 (stereo unspecified),99.2
17,CC(NC(=O)COc1ccccc1F)C1CC2CCC1C2 (stereo unspecified),93.9
18,CCOC(=O)c1ccc(NC(=O)CCSCCc2ccccn2)cc1,102
19,CCOc1ccc(-c2nc3ccccc3c(=O)o2)cc1,87
20,CCOC(=O)N1CCC(NS(=O)(=O)c2cc3c(cc2Cl)NC(=O)CO3)CC1,106
21,CCCNC(=O)N1CCC(c2ccc3c(c2)OCO3)CC1,96.4
22,OCC1(CCOc2ccccc2)CCN(Cc2cc(Cl)ccc2O)CC1,99.6
23,COc1ccc(C2(O)CCN(CCCCOc3ccccc3)CC2)cc1,101
24,COc1cccc2cc(C(=O)c3ccc([N+](=O)[O-])cc3)oc12,105

row,Compound,viability [%]
1,CC1COC(=O)C(NNc2ccc(Cl)c(Cl)c2)=N1 (stereo unspecified),101
2,CC(=O)Nc1cccc(-c2nc3ccccc3c(=O)o2)c1,113
3,CC(C)Cc1cc(C(=O)Nc2ccc(F)cc2F)no1,101
4,CC(C)c1nnc(NC(=O)c2cc3cc(Br)ccc3oc2=O)s1,99.5
5,CCCC(=O)Nc1cccc(-c2nc3ccccc3c(=O)o2)c1,107
6,O=C(Oc1ccc(/C=N/O)cc1)c1ccccc1Cl,98.6
7,O=C(COC(=O)CCN1C(=O)/C(=C\C=C\c2ccccc2)SC1=S)Nc1cc(F)ccc1F,109
8,O=C(O)CCCCCN1C(=O)/C(=C\c2ccncc2)SC1=S,73.2
9,O=C(NCCN1C(=O)S/C(=C\c2ccccc2F)C1=O)C1CCN(S(=O)(=O)c2cccs2)CC1,105
10,CN1C(=O)/C(=C/c2cccc(Cl)c2)Sc2ccc(C(=O)N3CCCC3)cc21,80
11,O=C(CC1CC2CCC1C2)NCc1cccs1 (stereo unspecified),99.9
12,CCOc1ccc(-c2cc(CCCC(=O)NCCC(C)C)no2)cc1,84
13,Cc1ccc(N2C(=O)CC(Sc3nccc(C)n3)C2=O)cc1 (stereo unspecified),101
14,Cc1cccc(C2=N/C(=C\c3cccnc3)C(=O)O2)c1,98.2
15,Cc1ccc(-c2noc(CCC(=O)Nc3cccc(C#N)c3)n2)cc1,96.9
16,CCNc1nc(NC(C)(C)C)nc(N2CCCCC2)n1,71.7
17,COc1cc(NC(=O)C/C(C)=N/NC(=O)c2cccs2)c(OC)cc1Cl,95.5
18,O=C(OCC(=O)N1CCCc2ccccc21)c1ccc(S(=O)(=O)C(F)F)cc1,99.6
19,CCOC(=O)COc1ccc2c(c1)C(=O)CC(C)(c1cccnc1)O2 (stereo unspecified),101
20,O=C(N/N=C\c1ccccc1OCc1ccccc1)c1ccco1,93.2
21,C/C(=N\NC(=O)c1cccs1)c1ccc2c(c1)OCO2,99.2
22,O=C(Oc1cccc2cccnc12)c1ccc2c(c1)OCCO2,78.9
23,Cc1occc1C(=O)N/N=C/c1ccc[nH]1,92.1
24,CC(/C=C/c1ccccc1)=N\NC(=O)c1ccc2c(c1)OCCO2,79.4

row,Compound,viability [%]
1,O=C(N/N=C/c1ccc[nH]1)c1ccc2c(c1)OCO2,110
2,COCCCn1c(=NC(=O)c2ccccc2)c(C#N)cc2c(=O)n3cccc(C)c3nc21,98.9
3,CCOC(=O)COc1c(-c2ccc(OC)cc2)oc2ccccc2c1=O,93.6
4,O=C1CC(N2CCN(c3ccc(F)cc3)CC2)C(=O)N1Cc1ccccc1 (stereo unspecified),90.4
5,O=C1NCC(O)=C1C=Nc1ccccc1O,86.1
6,COC(=O)c1cccc(COC(=O)c2cc3ccccc3oc2=O)c1,105
7,CN(CCCCOc1ccc(F)cc1)Cc1ccccc1,92.9
8,O=C(Nc1ccn(Cc2ccccc2)n1)c1ccc(F)cc1,96.2
9,O=C(c1ccc([N+](=O)[O-])cc1[N+](=O)[O-])N1CCc2ccccc21,97.2
10,CCOC(=O)c1ccc(COC(=O)c2ccc(-c3nnc(-c4ccccc4)o3)cc2)o1,98
11,CC(/C=C/c1cccc([N+](=O)[O-])c1)=N\NC(=O)c1ccncc1,95.2
12,NC(=O)C1(N2CCCCC2)CCN(C2CC(=O)N(CCc3ccccc3)C2=O)CC1 (stereo unspecified),107
13,COC(CNC(=O)c1ccc2c3c(onc13)-c1ccccc1C2=O)OC,73.8
14,O=[N+]([O-])c1cc(N=Nc2ccc3ccccc3c2)ccc1O,92.2
15,CCCCCCOc1ccc(N2C(=O)CC(N3CCN(C(=O)c4ccco4)CC3)C2=O)cc1 (stereo unspecified),95.4
16,O=C(Oc1ccccc1)c1ccc(NC(=O)c2ccco2)cc1,90.4
17,O=C(/C=C/Nc1ccccc1O)c1ccco1,112
18,Nc1nnc(SCCCC(=O)c2ccc(Br)cc2)s1,94.2
19,CC(=O)c1c(C)n(C)c2ccc(OC(=O)c3ccco3)cc12,95.8
20,COc1cc(OC)cc(OC(=O)c2ccc3c(=O)n4c(nc3c2)CCC4)c1,99.6
